Measured values reported in the supplement of paper PMC3334620.
Whole data set: some 33,000 sequences, median “E-score (-0.5 to 0.5)” near -0.036, cut for the highest 2% near 0.37. The sample as a whole holds a higher share of the highest values than the screen did.

The sequences below were run against T1, Yer064c (UniProt P40041) (assay: PBM E-score (8-mer binding enrichment) (E-score (-0.5 to 0.5)); higher = stronger / more preferred TF binding). Conditions: protein concentration: 200 nM; construct: GST-full length.
T1 sequence: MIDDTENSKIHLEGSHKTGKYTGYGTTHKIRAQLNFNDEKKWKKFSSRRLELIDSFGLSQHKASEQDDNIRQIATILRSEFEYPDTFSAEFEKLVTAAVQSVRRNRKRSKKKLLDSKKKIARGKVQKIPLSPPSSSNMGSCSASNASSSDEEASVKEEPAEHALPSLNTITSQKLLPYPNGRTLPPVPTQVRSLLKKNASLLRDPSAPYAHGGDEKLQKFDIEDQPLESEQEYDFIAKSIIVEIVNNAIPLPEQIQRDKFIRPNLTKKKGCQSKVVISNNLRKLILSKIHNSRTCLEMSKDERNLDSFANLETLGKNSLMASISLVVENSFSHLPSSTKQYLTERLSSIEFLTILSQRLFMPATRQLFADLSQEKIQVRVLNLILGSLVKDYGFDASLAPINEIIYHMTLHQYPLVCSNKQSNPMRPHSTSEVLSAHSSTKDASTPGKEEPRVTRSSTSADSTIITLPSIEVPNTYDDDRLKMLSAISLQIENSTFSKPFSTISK
How it was run: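 Universal all-10-mer Agilent arrays, double-stranded by primer extension on fresh or once-stripped slides, were probed with about 100-200 nM GST-tagged yeast transcription factors made by PURExpress. Fluorescent anti-GST detected bound protein, and masliner normalised the scans. E-scores from the Universal PBM Analysis Suite were given to each ungapped eight-base word pooled with its reverse complement.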

Row | Sequence | PBM E-score
1 | AACTGACC | -0.163
2 | GGGAATCA | 0.418
3 | GAGTCAGA | 0.472
4 | CAGTACTC | 0.24
5 | GGAATCAC | 0.418
6 | ACGAGAGC | -0.143
7 | AGTCACCC | 0.479
8 | CGATTCTA | 0.0229
9 | CATCACAC | 0.0825
10 | ATCCAAAC | 0.00765
11 | GGTTTCTA | -0.133
12 | CCGTAGTC | 0.394
13 | TATCATAA | 0.0309
14 | GAGGACCA | -0.0209
15 | AGTAAACC | -0.0239
16 | CCTCACCA | -0.134
17 | AACGAGAC | 0.0315
18 | AATCGTGC | 0.137
19 | AATAGAAA | -0.119
20 | AATGACCG | -0.203
21 | CAGTAGCC | -0.116
22 | ATCGTCAT | 0.0309
23 | ATTCGTCG | 0.0523
24 | ATAGGTCC | -0.0251
25 | CCCGCTGC | -0.00295

Row | Sequence | PBM E-score
26 | AAACTGAG | 0.144
27 | AGAATCAC | 0.374
28 | GATGAACC | 0.0652
29 | GACTCTCA | 0.418
30 | CACTCAGA | 0.0961
31 | AGGGGGTC | -0.406
32 | GGAATCCC | -0.166
33 | CATCAGGA | -0.0161
34 | CCTAGTCA | 0.446
35 | TTTAGAAA | 0.0151
36 | AATGATAA | 0.0741
37 | ATTTGGTG | -0.0429
38 | CATCATAA | 0.0722
39 | ATGTCATC | -0.179
40 | ATTGTACA | 0.0112
41 | AATCATTG | 0.43
42 | AATCATGG | 0.42
43 | CCATCATC | -0.01
44 | TAATCCGA | 0.205
45 | TTGGCCAA | -0.142
46 | ATCATGAA | 0.266
47 | GCGAGTCC | 0.262
48 | AGGAATCA | 0.429
49 | AATTCCCC | -0.128
50 | ACTCAACT | 0.337

Row | Sequence | PBM E-score
51 | GGTACTTA | -0.0396
52 | AGCTACGG | -0.0957
53 | CGGGAGTA | -0.0367
54 | AATGGACC | 0.0237
55 | CTCGAGAC | 0.163
56 | GTTGTCGA | -0.158
57 | AGTGAGTC | 0.474
58 | CTTAATCA | 0.45
59 | CTTATCCC | -0.147
60 | CAGTCACG | 0.413
61 | ATGCGAAG | -0.0967
62 | CATCTGTA | -0.0129
63 | ACGATTGC | 0.0745
64 | TCAACAGA | 0.211
65 | AACGTCCG | -0.343
66 | CTGAATCC | 0.235
67 | CGGTTCAG | -0.212
68 | GTTACTTA | 0.163
69 | CGTGAGTA | 0.323
70 | AATCATCA | 0.463
71 | GATGATTA | 0.47
72 | AATGGGCT | -0.041
73 | GAATAGTC | 0.38
74 | AAGTCATT | 0.454
75 | ATGACTGC | 0.467

Row | Sequence | PBM E-score
76 | AGTCACTC | 0.467
77 | AAGATTAC | 0.241
78 | CCATCCTA | 0.0627
79 | GAACTCAA | 0.145
80 | CGTGACCC | 0.0177
81 | CCTGAGGA | 0.00765
82 | AGGTCATG | 0.17
83 | ACGACGAT | 0.023
84 | GACACGCA | -0.104
85 | GAAGTGCC | -0.336
86 | GGTCAGAC | 0.0361
87 | GTATTGTA | -0.0603
88 | ATCATGAC | 0.369
89 | GGAAGTGA | 0.0158
90 | CAATCACC | 0.343
91 | GGAATTCA | -0.0346
92 | AATTTAGT | 0.363
93 | CCTTCAGC | -0.126
94 | TACTAGTA | 0.216
95 | AAGCAGCA | -0.264
96 | ACGGCCGC | -0.0196
97 | CGAATCAG | 0.384
98 | AATCAGGT | 0.378
99 | ATTGAGTA | 0.282
100 | GATTGGCC | -0.0787

Row | Sequence | PBM E-score
101 | GGACGTCA | -0.0394
102 | GAGTCTCA | 0.411
103 | CTTCATAC | -0.00264
104 | GCGAGTAA | 0.206
105 | AATAATCG | 0.104
106 | TACTAAGA | 0.113
107 | CGAGCCGC | -0.00093
108 | CGTAGTAA | -0.0636
109 | ACACGACA | 0.106
110 | AGCGCTGA | 0.0781
111 | CGTCTTAG | -0.188
112 | ACTTGACG | -0.0474
113 | ATAGTCAG | 0.454
114 | ATTGGACA | -0.0986
115 | AAAACCCT | -0.047
116 | AATGCTCA | 0.0674
117 | CCTCACGA | -0.0431
118 | CATTCTAC | -0.179
119 | CGATTTAA | 0.188
120 | GGGATTAA | 0.166
121 | CCCTCCAA | -0.12
122 | GACTCCGA | 0.417
123 | GAGCTTCA | -0.142
124 | CGGTAGGC | -0.178
125 | AATATTGT | 0.0413

Row | Sequence | PBM E-score
126 | AATCAACG | 0.308
127 | GCTCTCCA | -0.226
128 | CACTTGCG | -0.0335
129 | ATCGACTC | 0.304
130 | CAATCACG | 0.296
131 | TACTCCGA | 0.0904
132 | ACAAGAGT | 0.149
133 | GTCCTCAA | 0.159
134 | AGTAATCA | 0.415
135 | ACCCCTTA | -0.00226
136 | AACTAAAC | -0.0459
137 | ATGACAAG | 0.0335
138 | AATGCACA | -0.0113
139 | AGTCAACT | 0.424
140 | CATAATCA | 0.413
141 | GGACGACC | -0.23
142 | GACTCAGC | 0.457
143 | CTCCGTGC | -0.156
144 | AATGATTA | 0.449
145 | GTAGGAAA | 0.00646
146 | AGCGAGTC | 0.405
147 | CCCACATA | 0.0317
148 | ATTCACCC | 0.0614
149 | GGGTCAGA | 0.00219
150 | GGGAGTAA | 0.00383

Row | Sequence | PBM E-score
151 | CTACTAAG | 0.0152
152 | CGAAGCCA | 0.0935
153 | GCTGATTA | 0.392
154 | CACTATAA | -0.0109
155 | AACGTGGC | -0.0783
156 | TGTCTTAA | -0.0134
157 | CATCATCA | 0.161
158 | CTTTAGTA | 0.14
159 | ATCGAGTG | 0.139
160 | AACTAATC | 0.15
161 | TGACTTAA | 0.435
162 | CAGACTCG | 0.218
163 | CTGGCATA | -0.0817
164 | CGAGATTC | 0.0578
165 | ATTAATCC | 0.256
166 | GGACTTAA | 0.188
167 | AACTTTGG | -0.0438
168 | ATGCAAGA | 0.139
169 | CCAGAAAG | 0.0675
170 | ACGATTCA | 0.298
171 | TAAGACTA | 0.423
172 | ATTGACAA | 0.0616
173 | AACTGTTA | 0.0274
174 | GAAGTTAC | 0.0811
175 | AATTACCT | 0.0151

Row | Sequence | PBM E-score
176 | CAGAGTCA | 0.469
177 | CAGGAGTC | 0.394
178 | AGTAGCTG | 0.0121
179 | AATCTGAC | 0.23
180 | AGAATCCT | -0.0297
181 | AGATGACC | 0.136
182 | GACTAAAC | 0.435
183 | ACTCACGC | 0.357
184 | CCTTTCTA | -0.251
185 | GTAGAAAC | -0.119
186 | AGTAGTCC | 0.302
187 | AGTCACAT | 0.469
188 | AGCAGGTA | -0.131
189 | CGTTAGTA | 0.0645
190 | TGGGCCCA | -0.123
191 | GGAGACAA | -0.173
192 | CTGACTCC | 0.46
193 | ATCGCAGA | 0.0583
194 | GATCACGC | 0.18
195 | ATTGACCA | -0.0765
196 | GACTTATA | 0.387
197 | AGCAGGAG | -0.0429
198 | GAGGCCAC | -0.319
199 | AAGAATAG | 0.0215
